# In the library only some 6% were active in any assay of this set; here they are far more common.
# D1 potentiator – enhances dopamine response at the human D1 receptor; P21728; HEK293 TREx D1 cells, calcium flux, dopamine EC20 potentiation; potentiation, % at 10 µM; 360,000 compounds, 0.036% hits; AID 504651; in the data active means potentiation above about 30%; further: 0% is about no effect
# Target sequence (P21728 whole entry, looked up): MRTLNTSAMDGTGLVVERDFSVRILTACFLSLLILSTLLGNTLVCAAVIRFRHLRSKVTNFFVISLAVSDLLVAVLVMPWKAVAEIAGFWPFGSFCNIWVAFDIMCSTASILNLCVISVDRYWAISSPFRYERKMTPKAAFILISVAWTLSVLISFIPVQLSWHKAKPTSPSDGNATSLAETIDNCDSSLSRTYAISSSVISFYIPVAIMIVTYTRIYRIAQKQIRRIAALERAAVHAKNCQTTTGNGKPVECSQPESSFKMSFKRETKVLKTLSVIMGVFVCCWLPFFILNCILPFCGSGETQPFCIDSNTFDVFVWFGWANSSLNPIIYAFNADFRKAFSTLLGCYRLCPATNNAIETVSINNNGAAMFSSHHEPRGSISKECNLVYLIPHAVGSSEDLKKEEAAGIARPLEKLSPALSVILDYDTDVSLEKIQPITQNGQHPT
# D1 agonist – activates the human D1 dopamine receptor. P21728. HEK293 T-REx D1 cells, calcium flux, agonist mode. activation, % at 2 µM. 360,000 compounds, 1% hits. AID 504660; in the data active means activation above about 30%; further: 0% is about no effect
#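 Tetracycline-induced HEK293 TREx D1 cells, force-coupled to calcium signalling, were dye-loaded with a no-wash calcium kit. Compound was pin-added after a 10 s baseline. Fluorescence was read kinetically at 1 cycle/s for 180 s, with calcium rises flagged as agonism.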
# D1 antagonist – antagonists of human D1 dopamine receptor | HEK293 TREx D1 cells, calcium flux, dopamine EC80; stronger effect = lower value | activity change, negative = inhibition, % at 10 µM | 360,000 compounds, 3.2% hits | AID 504652; in the data active means activity change below about -30%; further: on the % scale 0 is the no-effect control and ±100 the full control effect
#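 HEK293 T-REx cells expressing inducible, force-coupled D1 receptor; no-wash Ca dye, 30–90 min RT. Cmpd → 180 s read at 1 Hz → EC80 DA → 180 s read.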
# D3 ag – activates the human D3 dopamine receptor; D3R DiscoveRx beta-arrestin cells, luminescence, 90 min; AID 652048; P35462; 410,000 compounds, 0.58% hits; max activation, %; in the data active means max activation above about 30%; further: 0% is about no effect
#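 Agonist mode: compounds and dopamine controls were applied to plated cells for 90 min at 37 degrees C after an overnight attachment at 1500 cells/well. Luminescent read-out followed 30 - 60 minutes at room temperature with DiscoveRx detection reagent.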
# DRD3 antagonist – blocks the human D3 dopamine receptor | P35462 | D3R cells, DiscoveRx beta-arrestin luminescence, antagonist mode; stronger effect = lower value | max response, negative = inhibition, % | 360,000 compounds, 2.5% hits; in the data active means max response below about -50%; inconclusive means no clear call, values can overlap the other calls; further: on the % scale 0 is the no-effect control and ±100 the full control effect
#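 Cells plated overnight at 1500 cells/well, then exposed to library compounds with dopamine controls for 90 minutes at 37 degrees C. DiscoveRx reagent added for 30–60 minutes at room temperature; luminescence read, quantitative HTS format.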
# Starred values were filed as active, the others as inactive; ? = inconclusive; nt = not tested or not shown; ! = not active in a repeat.
SMILES,D1 potentiator,D1 agonist,D1 antagonist,D3 ag,DRD3 antagonist
CC(C)c1nccn1CCC(=O)O,-28,3,-44*,-3,22
O=C(CN1CCN(c2cccc(C(F)(F)F)c2)CC1)NCc1ccccc1,-5,2,-45*,-9,-14
Cc1cc(C)cc(OCC2CNC(=O)O2)c1 (stereo not given),nt,nt,nt,83*!,14
COc1ccc(NC(C)=O)cc1S(=O)(=O)N(C)Cc1c(C)nn(-c2ccccc2)c1C,-10,2,-33*,-4,-7
C(=N\Nc1nc2ccccc2[nH]1)/c1c[nH]c2ccccc12,-12,3,-26,47*,30
O=C(Nc1cccc(Cl)c1)c1c(NC(=O)C(F)(F)F)sc2c1CCCC2,-3,16,-35*,2,nt
COc1ccccc1CNC(=O)C1(C)CCN1C(=O)C1(c2ccccc2)CC1 (stereo not given),nt,nt,nt,-3,-58*
Cc1ccc(NC(=O)C2CCCN(S(=O)(=O)c3ccc(C)cc3)C2)cc1 (stereo not given),3,-1,7,6,nt
CCNCc1cc(OCC)c(OCC(=O)NCCc2ccccc2)cc1Cl,-8,33*,-40*,-10,7
Cc1cccc(N2CCN(S(=O)(=O)c3ccc(-c4cc(C(F)(F)F)on4)s3)CC2)c1C,-3,2,15,6,nt
COc1ccccc1CNC(=O)CCCCn1c(=O)c2ccccc2n(Cc2ccccc2C)c1=O,0,-1,6,-11,nt
OCCN1CCN(c2nc(-c3ccccc3)c3cc(Br)ccc3n2)CC1,44*,45*,8,-15,-2
Cc1nn(-c2ccccc2)c(Cl)c1/C=N/Nc1ccc(S(=O)(=O)Nc2ccccc2C(=O)O)cc1[N+](=O)[O-],0,1,-32*,-22,?
O=C(NCCCn1ccnc1)c1cn(-c2ccccc2)nc1-c1ccccc1,-8,1,-83*,-4,-22
COc1ccc(CN(C)C(=O)Cn2ccc(N)nc2=O)cc1OC,1,0,nt,-14,-16
O=C(Nc1cccc(S(=O)(=O)C(F)F)c1)c1ccc(Cl)c(S(=O)(=O)N2CCOCC2)c1,-2,10,-34*,-12,0
COc1ccc(C(CCN2CCN(c3ccccc3)CC2)c2c(O)cc(OC)cc2OC)cc1 (stereo not given),-9,1,-84*,-65,-112*
O=C(c1ccc(Cn2ccc([N+](=O)[O-])n2)cc1)N1CCN(Cc2ccccc2)CC1,-3,2,-6,-11,-19
CCOc1ccccc1NC1=CC(=O)CC(c2ccccc2)C1 (stereo not given),3,4,-31*,-3,3
O=C(Nc1sc2c(c1C(=O)NCc1cccnc1)CCCC2)c1cc(=O)c2ccccc2o1,6,1,-2,7,nt
COc1cccc(CNc2ccc(N3CCC(C)CC3)cc2)c1OC,2,-1,-13,-27,-64*
C(=N\NC1=Nc2cccc3cccc1c23)/c1ccccc1,2,15,21,-15,1
O=c1cc(-c2ccccc2)[nH]n1-c1ccccc1,nt,nt,nt,11,-7
O=C(NCCN1CCN(c2ccccc2)CC1)Nc1cccc(Cl)c1,-8,11,-27,13,?
CCCCNC(=S)NNC(=O)c1csc(C(C)C)c1,-4,-1,-45*,1,35
SMILES,D1 potentiator,D1 agonist,D1 antagonist,D3 ag,DRD3 antagonist
COc1ccc(C)cc1NC(=O)COC(=O)c1c(-c2ccccc2)noc1C,nt,nt,nt,1,20
Cc1ccc(Cl)cc1-n1ncc2c(Nc3cccc(C)c3C)ncnc21,-2,57*,4,3,nt
CCc1cccc(C)c1NC(=O)C1=C(C(=O)O)CCCC1,-9,0,-82*,4,15
COc1cccc(NC(=S)N2CCN(C/C=C/c3ccccc3)CC2)c1,0,2,-11,0,-10
O=C(O)CC/C(=N\NC(=O)CNC(=O)c1ccc(F)cc1)c1ccccc1,-11,0,-19,-15,-1
COc1ccc(NS(=O)(=O)c2ccc3oc(Nc4ccc5c(c4)OCCO5)nc3c2)cc1,-7,-3,-28,5,-56*
COCCN(C(=O)CSc1nnc(-c2ccccc2OC)o1)c1c(N)n(CC(C)C)c(=O)[nH]c1=O,-18,1,14,5,-8
CCC1Nc2ncnc(N3CCOCC3)c2N(Cc2ccc(Br)cc2)C1=O (stereo not given),nt,nt,nt,-23,-4
O=C(COCc1cc(-c2ccc(F)cc2)on1)Nc1cc(Cl)ccc1O,1,17,-37*,18,nt
CO[C@H]1C=CO[C@@]2(C)Oc3c(C)c(O)c4c(O)c(cc(O)c4c3C2=O)NC(=O)/C(C)=C\C=C/[C@H](C)[C@H](O)[C@@H](C)[C@@H](O)[C@@H](C)[C@H](OC(C)=O)[C@@H]1C,nt,nt,nt,-6,nt
FC(F)(F)c1ccccc1-n1c(-c2ccco2)n[nH]c1=S,32*,3,4,11,-19
Nc1ccn(CC(=O)NCc2ccccc2)c(=O)n1,2,1,4,15,-11
Fc1ccc(CN2CCN(c3ncccn3)CC2)cc1,-4,2,-1,51*,-17
CCN(CC)CCNC(=O)c1ccc(NC(=O)Cc2ccc(OC)c(S(=O)(=O)N3CCOCC3)c2)cc1,nt,nt,nt,-20,-24
CC(C)c1cc(C(=O)NNC(=S)NC2CCCCC2)cs1,1,1,-2,-20,-53*
O=C(Nc1ccn(CCCNCc2ccccn2)c(=O)n1)OCc1ccccc1,nt,nt,nt,-11,-11
COC(=O)c1cc(OC)c(OC)cc1NC(=S)Nc1cc(Cl)ccc1OC,1,3,17,-1,-8
CNC[C@H](O)c1ccc(O)c(O)c1,1,3,9,3,0
O=C(COC(=O)CNC(=O)c1ccccc1)Nc1cc(C(F)(F)F)ccc1Cl,2,0,5,nt,nt
COc1ccccc1C(=O)NC1CC2CCCC(C1)N2Cc1ccccc1 (stereo not given),nt,nt,nt,4,-112*
COc1ccc(Cc2nnc(NC(=O)CSc3ccc(Cl)cc3)s2)cc1OC,2,98*,64,nt,nt
Cc1cccn2c(=O)cc(COc3cccc(NC(=O)COc4ccccc4)c3)nc12,-3,6,-5,-17,nt
CC(C(=O)N1CCc2ccccc21)N1CCc2ccccc2C1 (stereo not given),10,1,2,-7,-86*
Cc1oc(C(=O)Nc2ccc(O)cc2)cc1COc1ccccc1,-5,5,-32*,-1,32

# Assay outcomes deposited in PubChem by National Center for Advancing Translational Sciences (NCATS).
